In the supplement of paper PMC6555819:

Legend:
Assay in all cases: PBM binding z-score (relative to random genomic background probes); higher = stronger binding; sequences stand for … in GC…GCGATTGACAGCGTAGAATGAAGG
[1] = system: PPARg:RXRa DBDmut IVT, anti-RXR (DBD mutation: RXRa K156A/R161A, NR concentration 270 nM, RXRa partner concentration 90 nM)
Outline: (§1)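 Custom Agilent 4×180K protein-binding microarrays carried double-stranded probes, each with a 34-nt variable region. These regions held direct-repeat seeds, single-nucleotide variants, half-site ablations and random human genomic background sequences. Ligand-free nuclear receptor dimers were incubated on the arrays for 1 h, antibodies against each partner (one per run) detected binding, and scanned fluorescence was regression-normalized. Binding z-scores take the random background probes as reference.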

[2] = system: PPARg:RXRa IVT, anti-PPARg (NR concentration 270 nM, RXRa partner concentration 90 nM)
Outline: as §1

[3] = system: PPARg DBDmut:RXRa IVT, anti-PPARg (DBD mutation: PPARg1 K132A/R137A, NR concentration 270 nM, RXRa partner concentration 90 nM)
Outline: as §1

[4] = system: PPARg DBDmut IVT, anti-PPARg (DBD mutation: PPARg1 K132A/R137A, NR concentration 270 nM)
Outline: as §1

[5] = system: PPARg homodimer (NR concentration 180 nM)
Outline: as §1

[6] = system: PXR:RXRa (NR concentration 270 nM, RXRa partner concentration 90 nM)
Outline: as §1

[7] = system: PXR homodimer (NR concentration 270 nM)
Outline: as §1

[8] = system: RARa:RXR (NR concentration 270 nM, RXRa partner concentration 90 nM)
Outline: as §1

[9] = system: RARa homodimer (NR concentration 270 nM)
Outline: as §1

[10] = system: RARb:RXRa (NR concentration 270 nM, RXRa partner concentration 90 nM)
Outline: as §1

Row | Sequence | PBM binding z-score [1] | PBM binding z-score [2] | PBM binding z-score [3] | PBM binding z-score [4] | PBM binding z-score [5] | PBM binding z-score [6] | PBM binding z-score [7] | PBM binding z-score [8] | PBM binding z-score [9] | PBM binding z-score [10]
1 | CCTAGTTGGTCAAGGTCACTCACGCTATAGGTAC | 2.34 | 3.16 | 0.496 | 1.05 | 3.66 | 3.73 | 2.8 | 3.58 | 2.53 | 4
2 | CCTTACGGGTCACTGACAAGTTATAGCATTTGGA | 3.61 | 3.76 | 0.661 | 0.743 | 2.03 | 2.77 | -0.0294 | 3.98 | 1.19 | 3.81
3 | ATCTCTAGGTAAGACTCAGTTCTGTGAAGAACGC | 1.91 | 0.663 | 0.175 | 0.855 | 0.76 | 0.28 | 0.287 | 0.274 | 1.02 | -0.117
4 | TCATATAGGTAAACAGGTGAACGTCCGTAAGTTA | 5.34 | 5.19 | 1.47 | 1 | 1.69 | 1.09 | 0.569 | 1.4 | 1.29 | 0.977
5 | CTCGAAAGGTCTTGCTCAGGTGAGTATACCAAAC | 0.411 | 0.795 | 0.193 | -0.313 | 0.433 | 0.314 | -0.568 | 0.971 | -0.363 | 1.75
6 | CAGCCTAGGTCAGGGACAGTATAGGAGGAACGTT | 1.29 | 1.68 | -0.599 | -0.73 | 0.801 | 0.546 | -0.219 | 1.22 | 0.00135 | 3.4
7 | AGACTGAGGTTATACGTAGATCAGGGAAGAAAGT | 0.425 | 0.435 | 0.201 | 0.0103 | 0.623 | 1.09 | 0.133 | 1.68 | 0.064 | 1.46
8 | AGAACGAGGGCACGCGGAGTTGATAGCAGAGTAG | 4.28 | 4.01 | 0.563 | -0.521 | 0.0413 | 1.45 | -0.14 | 1.12 | -0.653 | 2.64
9 | CGAACTAGGTCAGAACAGCACAGTGAAGGATGAT | 7.06 | 7 | 0.891 | 0.278 | 0.531 | 0.247 | -0.0288 | 0.419 | 0.0797 | 2.92
10 | GCGACTGGGGCAAAGCAGGTTTCCATAAGGTTGG | 4.2 | 3.02 | -0.184 | -0.615 | -0.0282 | -0.473 | -0.449 | -0.165 | -0.557 | 0.376
11 | CCTTACGGGTCAAGATTATAGCACGGGTGGTACG | 1.74 | 2.81 | -0.14 | 0.0306 | 2.2 | 2.85 | -0.0377 | 4.07 | 1.11 | 3.98
12 | GATACAGGGGCAGCTAGAGGCCAGAGTATGGAAA | 0.509 | 0.442 | -0.18 | -0.917 | -0.0981 | -0.0351 | -0.216 | -0.106 | -0.394 | 1.57
13 | GCTGCTAGGTCACCTGATGGTCAGCTAAAGCTCG | 4.7 | 4.09 | 0.447 | 0.446 | 1.57 | 1.2 | -0.963 | 2.67 | -0.925 | 3.86
14 | ACTTACGGGTCATCGAGGTTATAGCACGCGTATA | 2.89 | 4.16 | 1.78 | 1.14 | 2.09 | 5.14 | 4.1 | 4.92 | 1.11 | 4.11
15 | GGACCGAGGGCAAAGTTGATAGCATCTGTCGACG | 0.973 | 1.67 | -0.427 | -0.551 | 0.198 | 1.04 | -0.387 | 1.26 | -0.439 | 2.4
16 | AGTCAAAGTTCACTAGGTAACGTAAGATTCAGCT | 2.87 | 5.16 | 1.07 | 1.01 | 2.38 | 3.71 | 2.66 | 2.74 | 0.986 | 4.72
17 | CGGCCTAGGTCAGGGCCAGTATAGGAGGAACGTT | 0.747 | 1.22 | -2.1 | -2.32 | -0.013 | 0.223 | -0.954 | 0.858 | -0.476 | 3.17
18 | GCGACTGGGGCATTAGCAGGTTACCATAACTTAA | 3.92 | 2.83 | -0.21 | -0.476 | 0.463 | -0.152 | -0.13 | 0.182 | -0.164 | 0.559
19 | ATCTCTAGGTAAAGATAATTCAGTGAATGCAAAT | 2.32 | 1.93 | 1.06 | 1.29 | 0.141 | 0.14 | 0.504 | 0.441 | 1.38 | -0.0226
20 | AGTCCAAGTTCATCTAGGTAACGTAAGATATGCT | 0.673 | 2.16 | 1.06 | 0.824 | 1.01 | 3.95 | 5.64 | 1.67 | 0.0751 | 3.3
21 | ATCTCAAGGTAAAAGTTCAGTGAATCCCGAGGAT | -0.133 | 1.48 | 0.958 | 1.4 | 0.853 | 2.03 | 1.43 | 2.15 | 0.0495 | 2.62
22 | ATCGAGAGGTCGTGAGGTGAGTATACAGAAAGGC | 0.135 | 2.04 | 1.16 | 0.618 | 1.02 | 2.66 | 0.102 | 3.54 | 0.567 | 3.05

Row | Sequence | PBM binding z-score [1] | PBM binding z-score [2] | PBM binding z-score [3] | PBM binding z-score [4] | PBM binding z-score [5] | PBM binding z-score [6] | PBM binding z-score [7] | PBM binding z-score [8] | PBM binding z-score [9] | PBM binding z-score [10]
23 | TTACCAAGGTGAAGGTGGTTGATCCCTCTGTAGA | 1.73 | 2.52 | -0.348 | -0.272 | 0.43 | 0.325 | -0.346 | 0.45 | -0.245 | 1.37
24 | ATCTCTAGGTAAAAGTTCCGTGAATCCCGAGGAT | 2.32 | 1.72 | 0.769 | 1.67 | 0.967 | -0.0655 | 0.269 | 0.0824 | 0.505 | 0.237
25 | CAAACTAGGTCACAGAGTTCAAAGTCCGTGCGTA | 8.6 | 9.07 | 5.41 | 5.72 | 4.68 | 6.97 | 14.2 | 5.88 | 1.27 | 4.91
26 | CGTCCAAGGTCAGAGAGGTCCGTGAATGCCGAGT | 2.12 | 2.18 | -0.282 | -0.705 | 1.61 | 3.03 | 1.11 | 2.98 | 0.291 | 4.67
27 | CAAACTAGGTCAAAGTCAAAGTCGGTTTGTGCCA | 8.48 | 8.78 | 4.97 | 3.93 | 1.7 | 1.63 | -0.171 | 2.61 | 0.68 | 4.01
28 | ATCTAAAGGTCGAGGTGAGTATAGAGAAAGGGAA | 0.937 | 2.41 | 1.38 | 1.16 | 2.16 | 2.7 | 1.07 | 3.32 | 1.18 | 4.33
29 | CTCGAAAGGTCGGTTCAGGTGAGTATACGGATAA | 0.179 | 0.896 | 0.489 | 0.134 | 0.753 | 2.53 | 0.887 | 2.11 | 0.864 | 2.96
30 | ATATGTTGGTTAAGGGTCATTCAGGTTGGTTCGC | 1.61 | 3.8 | 1.51 | 1.87 | 4.23 | 5.21 | 3.35 | 4.73 | 3.39 | 3.39
31 | GCTATTAGTTGAAAGGGCCACCGAATGATTCTCG | 0.635 | -0.116 | 0.0939 | -0.248 | 0.586 | -0.34 | -0.184 | -0.0438 | 0.309 | 1.02
32 | AGAATGAGGTTAAGCTCAGGGAAACAGAATACAT | 3.66 | 2.98 | 0.873 | 0.751 | -0.0277 | 1.1 | 0.0253 | 2.17 | -0.438 | 2.06
33 | ATCTCTACGTAAAGTTCAGTGAAAGATCGATAGA | -0.332 | 0.634 | 1.64 | 1.55 | 1.75 | 1.93 | 1.97 | 1.39 | 1.12 | 3.02
34 | CCTAGCAGGCCAGTCTGGGTCACTCAAGGCTTGA | 1.92 | 2.62 | -1.53 | -2.16 | -0.0647 | 0.811 | -0.718 | 1.45 | -1.53 | 1.42
35 | CAAACCAGGTCACCGGAAGGTCAAAGTCCGCATG | 5.78 | 6.75 | 1.83 | 1.5 | 9.32 | 6.5 | 3.77 | 8.09 | 3.77 | 5.33
36 | AGTCAAAGTTCATCTATGTAACGTAAGATATGCT | 0.144 | 2.33 | 0.955 | 1.14 | 3.7 | 5.09 | 5.26 | 3.82 | 1.52 | 4.89
37 | CAAACTAGGTCACAGAGGTCAAAGACCGTGCGTA | 8.39 | 9.08 | 7.99 | 2.78 | 5.75 | 6.86 | 10.2 | 7.44 | 2.59 | 5.37
38 | ATCTCTAGGTAAAAGTTCAGTGCATCCCGAGGAT | 1.88 | 3.85 | 0.957 | 1.05 | 1.6 | 2.28 | 2.08 | 1.69 | 1.4 | 2.36
39 | CAAACTAGATCACGAAAGGTCAAAGTCGAATGAC | 3.85 | 4.1 | 1.64 | 2.11 | 4.54 | 5.85 | 2.42 | 6.41 | 2.84 | 4.5
40 | CCGACTCGGGCAAGGTTACCATAACGCACAGCCA | 0.68 | 0.196 | -0.901 | -1.26 | -0.121 | 0.246 | -0.0787 | 0.655 | -0.459 | 1.33
41 | CCGAGTAGGTTATGGGGCTTTCAGGCAACGGTGA | 3.12 | 2.84 | -0.365 | -0.667 | 0.638 | -0.191 | -0.0344 | -0.019 | 0.153 | 0.525
42 | CAAACTAGGTCAATGGTCAAAGTCGAGCCAACCA | 8.19 | 8.52 | 2.18 | 0.945 | 1.27 | 1.38 | 0.195 | 2.25 | 0.441 | 3.9
43 | CGTCCAAGGTCATAGTAGGTCAGTGAAGACAGAT | 4.15 | 5.33 | 1.45 | -0.159 | 2.97 | 5.67 | 2.73 | 5.14 | 1.92 | 5.12
44 | ACTATTAGGTGAGACGAGGGCAACCGATAGGTTG | 4.85 | 3.95 | 1.23 | 0.854 | 1.46 | 2.81 | 0.453 | 1.39 | 0.564 | 1.64
